Legend:
Test in all cases: log2 ratio of Biotin-Ahx-Ub-VS probe labelling (fragment/DMSO); higher = less target engagement (more negative = stronger competition), active = hit call of the paper (q ≤ 0.05, log2 ratio ≤ -1)
Conditions in all cases: compound concentration: 200 uM; treatment time: 3 h
OTUD6B = molecular target: T1, OTUD6B (UniProt Q8N6M0)
T1 sequence (whole entry): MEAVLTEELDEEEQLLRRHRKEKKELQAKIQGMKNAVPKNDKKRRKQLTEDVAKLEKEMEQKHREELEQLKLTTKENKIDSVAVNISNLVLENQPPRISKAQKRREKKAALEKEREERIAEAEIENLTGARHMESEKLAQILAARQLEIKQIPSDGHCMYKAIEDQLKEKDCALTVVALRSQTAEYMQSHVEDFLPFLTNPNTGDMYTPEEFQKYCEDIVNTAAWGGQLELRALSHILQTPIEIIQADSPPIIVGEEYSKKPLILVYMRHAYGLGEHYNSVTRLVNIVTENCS
How it was run: (§1)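 Global-median-normalised Spectronaut label-free quantities were compared by unpaired t-test, and values are average log2 ratios of fragment over vehicle. Only proteins with ≥2 unique peptides were used. HEK293T lysate (495 µg per sample) was treated in triplicate with fragment at 200 µM or vehicle for 3 h and then with Biotin-Ahx-Ub-VS at 0.5 µM final for 1 h. Labelled DUBs were then NeutrAvidin-enriched, digested with LysC and trypsin, and run by diaPASEF LC-MS/MS.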

OTUD7B = molecular target: T2, OTUD7B (UniProt Q6GQQ9)
T2 sequence (whole entry): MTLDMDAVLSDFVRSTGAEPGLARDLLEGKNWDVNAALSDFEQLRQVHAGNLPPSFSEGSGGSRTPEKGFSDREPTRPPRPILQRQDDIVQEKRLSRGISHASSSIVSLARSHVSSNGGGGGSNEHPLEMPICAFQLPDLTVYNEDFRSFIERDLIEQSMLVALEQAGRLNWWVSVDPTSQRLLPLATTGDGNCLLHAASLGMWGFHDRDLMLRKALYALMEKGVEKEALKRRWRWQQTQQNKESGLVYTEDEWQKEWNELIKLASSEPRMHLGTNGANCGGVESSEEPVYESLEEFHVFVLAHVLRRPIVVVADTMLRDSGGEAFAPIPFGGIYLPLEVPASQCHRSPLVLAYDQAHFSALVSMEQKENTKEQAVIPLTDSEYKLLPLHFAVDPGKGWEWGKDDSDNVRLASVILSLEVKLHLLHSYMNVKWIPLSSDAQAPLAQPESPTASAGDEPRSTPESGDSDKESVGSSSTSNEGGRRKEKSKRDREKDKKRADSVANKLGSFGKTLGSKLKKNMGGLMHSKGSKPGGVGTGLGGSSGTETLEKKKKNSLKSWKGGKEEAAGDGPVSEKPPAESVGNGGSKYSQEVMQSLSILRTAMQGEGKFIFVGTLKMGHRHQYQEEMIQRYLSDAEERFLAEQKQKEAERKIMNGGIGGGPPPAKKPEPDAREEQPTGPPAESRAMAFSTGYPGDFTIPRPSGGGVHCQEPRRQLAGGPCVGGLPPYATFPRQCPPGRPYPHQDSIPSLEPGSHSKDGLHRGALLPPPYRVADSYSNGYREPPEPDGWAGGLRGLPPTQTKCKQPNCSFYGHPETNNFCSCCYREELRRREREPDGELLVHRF
How it was run: as §1

PRPF8 = PRPF8 (UniProt Q6P2Q9)
How it was run: as §1

PSMD7 = molecular target: T3, PSMD7 (UniProt P51665)
T3 sequence (whole entry): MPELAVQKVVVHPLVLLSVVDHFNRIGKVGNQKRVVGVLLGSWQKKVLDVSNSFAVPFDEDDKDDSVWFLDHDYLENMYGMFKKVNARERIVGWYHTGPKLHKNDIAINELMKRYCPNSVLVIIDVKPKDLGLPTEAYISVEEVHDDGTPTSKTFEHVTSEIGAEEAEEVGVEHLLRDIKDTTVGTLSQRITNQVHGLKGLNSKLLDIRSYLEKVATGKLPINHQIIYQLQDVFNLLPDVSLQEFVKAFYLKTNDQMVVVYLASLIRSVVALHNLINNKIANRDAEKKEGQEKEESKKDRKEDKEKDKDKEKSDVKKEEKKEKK
How it was run: as §1

UCHL1 = UCHL1 (UniProt P09936)
Chain of UCHL1 (P09936 whole entry, looked up): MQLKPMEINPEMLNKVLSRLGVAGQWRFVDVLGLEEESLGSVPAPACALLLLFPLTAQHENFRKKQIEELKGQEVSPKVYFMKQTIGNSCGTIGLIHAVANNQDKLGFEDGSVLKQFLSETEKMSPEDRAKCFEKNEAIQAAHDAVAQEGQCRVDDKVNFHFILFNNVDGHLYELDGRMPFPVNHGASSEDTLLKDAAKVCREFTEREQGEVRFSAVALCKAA
How it was run: as §1

UCHL3 = molecular target: T4, UCHL3 (UniProt P15374)
T4 sequence (whole entry): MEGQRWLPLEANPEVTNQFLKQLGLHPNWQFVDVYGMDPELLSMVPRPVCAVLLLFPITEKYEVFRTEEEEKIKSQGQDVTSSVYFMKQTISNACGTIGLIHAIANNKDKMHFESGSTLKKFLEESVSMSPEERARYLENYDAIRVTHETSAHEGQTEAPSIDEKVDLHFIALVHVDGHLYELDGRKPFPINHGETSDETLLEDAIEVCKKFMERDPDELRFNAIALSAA
How it was run: as §1

UCHL5 = molecular target: T5, UCHL5 (UniProt Q9Y5K5)
T5 sequence (whole entry): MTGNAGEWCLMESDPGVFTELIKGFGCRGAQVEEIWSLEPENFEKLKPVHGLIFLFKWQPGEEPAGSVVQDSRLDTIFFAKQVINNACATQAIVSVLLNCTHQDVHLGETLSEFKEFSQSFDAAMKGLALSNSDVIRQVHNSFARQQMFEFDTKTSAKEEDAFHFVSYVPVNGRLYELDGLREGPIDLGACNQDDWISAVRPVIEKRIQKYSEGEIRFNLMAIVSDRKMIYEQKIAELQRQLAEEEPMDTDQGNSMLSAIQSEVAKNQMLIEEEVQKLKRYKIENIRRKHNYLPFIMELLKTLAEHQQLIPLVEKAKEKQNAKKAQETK
How it was run: as §1

USP10 = USP10 (UniProt Q14694)
Chain of USP10 (Q14694 whole entry): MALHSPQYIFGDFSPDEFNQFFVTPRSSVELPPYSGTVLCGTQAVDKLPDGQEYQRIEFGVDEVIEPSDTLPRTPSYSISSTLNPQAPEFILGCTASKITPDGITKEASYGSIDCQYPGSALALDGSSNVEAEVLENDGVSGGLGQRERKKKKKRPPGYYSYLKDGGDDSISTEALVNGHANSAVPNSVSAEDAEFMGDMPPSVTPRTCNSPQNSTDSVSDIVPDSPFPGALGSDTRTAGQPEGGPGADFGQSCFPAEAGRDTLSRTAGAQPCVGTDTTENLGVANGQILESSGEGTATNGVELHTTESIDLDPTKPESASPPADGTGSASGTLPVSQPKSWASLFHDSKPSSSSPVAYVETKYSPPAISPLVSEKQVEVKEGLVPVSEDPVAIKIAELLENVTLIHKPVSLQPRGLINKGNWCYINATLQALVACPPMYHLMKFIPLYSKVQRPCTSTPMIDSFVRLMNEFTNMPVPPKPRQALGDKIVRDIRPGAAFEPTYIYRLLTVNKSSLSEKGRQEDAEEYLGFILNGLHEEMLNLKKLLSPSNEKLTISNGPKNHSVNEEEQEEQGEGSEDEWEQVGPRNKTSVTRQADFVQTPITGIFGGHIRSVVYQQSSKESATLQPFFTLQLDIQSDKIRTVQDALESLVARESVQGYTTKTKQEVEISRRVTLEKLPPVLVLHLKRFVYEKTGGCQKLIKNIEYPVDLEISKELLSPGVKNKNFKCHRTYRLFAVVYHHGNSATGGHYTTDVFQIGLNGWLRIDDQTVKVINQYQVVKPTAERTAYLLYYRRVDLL
How it was run: as §1

USP15 = molecular target: T6, USP15 (UniProt Q9Y4E8)
T6 sequence (whole entry): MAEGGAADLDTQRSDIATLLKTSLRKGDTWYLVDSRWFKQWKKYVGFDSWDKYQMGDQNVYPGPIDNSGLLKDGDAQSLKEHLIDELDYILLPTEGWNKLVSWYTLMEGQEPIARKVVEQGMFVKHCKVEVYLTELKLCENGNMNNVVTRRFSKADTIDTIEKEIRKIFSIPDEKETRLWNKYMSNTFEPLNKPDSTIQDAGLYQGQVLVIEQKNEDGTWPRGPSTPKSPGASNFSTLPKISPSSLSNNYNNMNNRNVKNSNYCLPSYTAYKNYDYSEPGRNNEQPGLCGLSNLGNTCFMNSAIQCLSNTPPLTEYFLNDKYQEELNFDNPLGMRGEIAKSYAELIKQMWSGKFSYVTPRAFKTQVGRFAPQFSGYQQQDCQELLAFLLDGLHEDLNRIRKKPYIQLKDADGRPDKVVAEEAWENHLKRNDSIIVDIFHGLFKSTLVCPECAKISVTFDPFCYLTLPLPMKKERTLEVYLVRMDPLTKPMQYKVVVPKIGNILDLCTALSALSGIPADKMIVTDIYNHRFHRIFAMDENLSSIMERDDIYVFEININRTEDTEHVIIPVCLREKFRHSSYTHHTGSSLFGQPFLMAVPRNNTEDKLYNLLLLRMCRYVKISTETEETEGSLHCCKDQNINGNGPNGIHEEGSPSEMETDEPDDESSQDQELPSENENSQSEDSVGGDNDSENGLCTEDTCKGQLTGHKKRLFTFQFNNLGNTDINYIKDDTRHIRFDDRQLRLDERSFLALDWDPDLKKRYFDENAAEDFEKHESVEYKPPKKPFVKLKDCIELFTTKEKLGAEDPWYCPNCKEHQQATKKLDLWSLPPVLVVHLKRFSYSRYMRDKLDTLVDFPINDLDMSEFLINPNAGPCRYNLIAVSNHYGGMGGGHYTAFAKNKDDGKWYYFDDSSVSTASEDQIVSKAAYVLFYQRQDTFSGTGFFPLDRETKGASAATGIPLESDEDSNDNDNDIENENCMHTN
How it was run: as §1

Measured: log2 ratio of Biotin-Ahx-Ub-VS probe labelling

CN(CCc1ncc(Br)cn1)C(=O)CCl.Cl
inactive: OTUD6B -0.311 | PRPF8 -0.0479 | PSMD7 -0.205 | UCHL3 0.504 | UCHL5 -0.318 | USP10 -0.276 | USP15 -0.463
active: OTUD7B -1.39 | UCHL1 -1.55

— the supplement of paper PMC11732987, “Enantioselective OTUD7B fragment discovery through chemoproteomics screening and high-throughput optimisation” (Communications Chemistry, 2025)
